According to PubChem BioAssay (NCI):
Compounds without any hit were thinned out: in the full panel of roughly 83,000, 20% have a hit.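 Results are percent growth after 48 hours of single-concentration exposure. 100 means growth as in untreated cells, lower positive values show inhibition; negative values down to -100 show cell death.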 Values without a mark were called inactive. The calls were made as follows: active = growth percent below 10; inactive = the rest.

system: NCI-H322M lung; assay: NCI-60 one-dose screen, 48 h (100 = growth as untreated, 0 = no growth, -100 = all killed); conditions: 10 µM

Compound	growth [%]
CNC(=S)Sc1ccc([N+](=O)[O-])cc1[N+](=O)[O-]	99.1
O=C(CCc1ccccc1)N1CCN(C(=O)CCc2ccccc2)CC1	95.2
Cn1cnc([N+](=O)[O-])c1/C=C1\Oc2ccc(Cl)cc2C1=O	91
NC1CCC(Nc2nc(NCc3ccc(-c4ccco4)nc3)c3ncn(C4CCCC4)c3n2)CC1 (configuration not stated)	21.4
CCCCCN(CCCCC)C(C)C(O)c1ccc2cc(Cl)c3ccccc3c2c1 (configuration not stated)	103
O=C(NNC(=O)c1ccncc1)Nc1ccc([N+](=O)[O-])cc1	105
CC1(C)CNC(=O)N1	109
O=C(N/N=C/c1ccccc1O)c1ccccc1	34.3
CCn1nc(-c2ccccn2)c2cccnc2c1=S	87.3
CCN(CC)CCn1c(=N)n(CC(O)c2ccc(Cl)c(Cl)c2)c2ccccc21 (configuration not stated)	99.5
O=C(O)c1ccc(CNc2ccc(C(=O)CCl)cc2)cc1	102
COc1cc(CSc2nc3ccc(C)cc3c(=O)n2Cc2ccccc2)cc(OC)c1OC	46.2
COc1cc(C(c2c[nH]c3ccccc23)N2CCCC2)ccc1OCc1ccccc1 (configuration not stated)	72.7
Cn1c([N+](=O)[O-])cnc1C=C1C(=O)c2ccccc2C1=O	72.7
[O-]c1c[n+](-c2ccc(Cl)cc2)no1	94.1
COc1cc(C(=O)n2nc(N)c3c(C)cc(C)nc32)cc(OC)c1OC	88.6
N#CN1CC[C@H](C(=O)Nc2ncc(-c3ccccc3)s2)C1	28.4
